Of roughly 7,900 targets only a part is listed; those with a hit were picked by preference. About 0.6% of all pairs of compound and target were hits. Unmarked numbers belong to inactive results.

Sequence of UniProt Q9BUB7 (Q9BUB7 whole entry, looked up): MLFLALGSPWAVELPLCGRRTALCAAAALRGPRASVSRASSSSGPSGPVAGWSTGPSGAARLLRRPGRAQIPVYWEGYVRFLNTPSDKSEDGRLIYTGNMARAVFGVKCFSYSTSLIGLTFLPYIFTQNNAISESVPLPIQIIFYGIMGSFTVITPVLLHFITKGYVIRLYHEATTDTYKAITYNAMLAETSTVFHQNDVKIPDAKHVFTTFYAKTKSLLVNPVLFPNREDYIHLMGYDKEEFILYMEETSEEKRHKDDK
Sequence of UniProt Q8TBZ6 (Q8TBZ6 whole entry, looked up): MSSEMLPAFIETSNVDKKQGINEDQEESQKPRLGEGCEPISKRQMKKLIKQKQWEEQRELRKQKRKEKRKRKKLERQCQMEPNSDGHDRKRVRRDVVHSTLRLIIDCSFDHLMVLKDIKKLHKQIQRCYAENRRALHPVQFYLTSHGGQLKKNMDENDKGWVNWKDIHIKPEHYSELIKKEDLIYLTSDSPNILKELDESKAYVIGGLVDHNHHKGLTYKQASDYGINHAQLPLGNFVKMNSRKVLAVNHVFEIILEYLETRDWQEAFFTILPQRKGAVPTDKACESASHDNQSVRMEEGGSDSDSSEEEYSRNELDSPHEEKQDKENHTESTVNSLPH
Sequence of UniProt Q6ZXV5 (Q6ZXV5 whole entry, looked up): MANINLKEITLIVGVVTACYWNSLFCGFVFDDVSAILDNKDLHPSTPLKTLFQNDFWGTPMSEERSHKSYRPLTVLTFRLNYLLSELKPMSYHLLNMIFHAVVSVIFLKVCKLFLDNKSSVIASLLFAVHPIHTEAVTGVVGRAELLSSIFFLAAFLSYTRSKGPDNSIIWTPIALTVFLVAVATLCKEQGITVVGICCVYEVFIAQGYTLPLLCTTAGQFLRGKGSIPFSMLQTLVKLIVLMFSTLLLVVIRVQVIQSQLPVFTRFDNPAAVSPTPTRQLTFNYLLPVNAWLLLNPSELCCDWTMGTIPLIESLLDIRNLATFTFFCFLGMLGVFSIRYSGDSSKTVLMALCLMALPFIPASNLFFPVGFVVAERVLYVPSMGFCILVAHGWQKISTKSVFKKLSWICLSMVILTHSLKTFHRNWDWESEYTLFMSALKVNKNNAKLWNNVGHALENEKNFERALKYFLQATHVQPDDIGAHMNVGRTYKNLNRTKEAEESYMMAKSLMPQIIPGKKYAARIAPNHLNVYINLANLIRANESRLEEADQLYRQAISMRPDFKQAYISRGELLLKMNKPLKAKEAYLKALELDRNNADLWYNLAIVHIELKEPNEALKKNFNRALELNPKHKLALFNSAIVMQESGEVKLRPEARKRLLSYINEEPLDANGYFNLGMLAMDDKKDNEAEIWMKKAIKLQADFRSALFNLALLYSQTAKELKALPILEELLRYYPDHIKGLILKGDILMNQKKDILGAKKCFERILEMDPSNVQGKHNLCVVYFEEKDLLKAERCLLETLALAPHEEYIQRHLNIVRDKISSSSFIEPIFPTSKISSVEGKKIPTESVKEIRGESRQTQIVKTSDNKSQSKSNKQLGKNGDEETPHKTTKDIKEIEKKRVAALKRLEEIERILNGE
Sequence of UniProt P54578 (P54578 whole entry, looked up): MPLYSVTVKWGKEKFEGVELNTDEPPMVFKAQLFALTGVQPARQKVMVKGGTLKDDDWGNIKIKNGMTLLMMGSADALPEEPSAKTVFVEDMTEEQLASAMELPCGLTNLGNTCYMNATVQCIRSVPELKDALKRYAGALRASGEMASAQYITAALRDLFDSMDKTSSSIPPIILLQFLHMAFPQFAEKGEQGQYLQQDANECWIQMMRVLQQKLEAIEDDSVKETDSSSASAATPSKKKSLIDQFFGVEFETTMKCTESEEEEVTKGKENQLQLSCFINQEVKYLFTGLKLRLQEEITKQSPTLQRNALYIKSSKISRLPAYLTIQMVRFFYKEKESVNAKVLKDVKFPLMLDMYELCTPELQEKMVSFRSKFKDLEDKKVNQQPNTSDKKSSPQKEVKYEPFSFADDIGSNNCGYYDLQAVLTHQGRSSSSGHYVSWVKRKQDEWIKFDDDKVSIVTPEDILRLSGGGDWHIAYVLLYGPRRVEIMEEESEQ
Sequence of UniProt A3KMH1 (A3KMH1 whole entry, looked up): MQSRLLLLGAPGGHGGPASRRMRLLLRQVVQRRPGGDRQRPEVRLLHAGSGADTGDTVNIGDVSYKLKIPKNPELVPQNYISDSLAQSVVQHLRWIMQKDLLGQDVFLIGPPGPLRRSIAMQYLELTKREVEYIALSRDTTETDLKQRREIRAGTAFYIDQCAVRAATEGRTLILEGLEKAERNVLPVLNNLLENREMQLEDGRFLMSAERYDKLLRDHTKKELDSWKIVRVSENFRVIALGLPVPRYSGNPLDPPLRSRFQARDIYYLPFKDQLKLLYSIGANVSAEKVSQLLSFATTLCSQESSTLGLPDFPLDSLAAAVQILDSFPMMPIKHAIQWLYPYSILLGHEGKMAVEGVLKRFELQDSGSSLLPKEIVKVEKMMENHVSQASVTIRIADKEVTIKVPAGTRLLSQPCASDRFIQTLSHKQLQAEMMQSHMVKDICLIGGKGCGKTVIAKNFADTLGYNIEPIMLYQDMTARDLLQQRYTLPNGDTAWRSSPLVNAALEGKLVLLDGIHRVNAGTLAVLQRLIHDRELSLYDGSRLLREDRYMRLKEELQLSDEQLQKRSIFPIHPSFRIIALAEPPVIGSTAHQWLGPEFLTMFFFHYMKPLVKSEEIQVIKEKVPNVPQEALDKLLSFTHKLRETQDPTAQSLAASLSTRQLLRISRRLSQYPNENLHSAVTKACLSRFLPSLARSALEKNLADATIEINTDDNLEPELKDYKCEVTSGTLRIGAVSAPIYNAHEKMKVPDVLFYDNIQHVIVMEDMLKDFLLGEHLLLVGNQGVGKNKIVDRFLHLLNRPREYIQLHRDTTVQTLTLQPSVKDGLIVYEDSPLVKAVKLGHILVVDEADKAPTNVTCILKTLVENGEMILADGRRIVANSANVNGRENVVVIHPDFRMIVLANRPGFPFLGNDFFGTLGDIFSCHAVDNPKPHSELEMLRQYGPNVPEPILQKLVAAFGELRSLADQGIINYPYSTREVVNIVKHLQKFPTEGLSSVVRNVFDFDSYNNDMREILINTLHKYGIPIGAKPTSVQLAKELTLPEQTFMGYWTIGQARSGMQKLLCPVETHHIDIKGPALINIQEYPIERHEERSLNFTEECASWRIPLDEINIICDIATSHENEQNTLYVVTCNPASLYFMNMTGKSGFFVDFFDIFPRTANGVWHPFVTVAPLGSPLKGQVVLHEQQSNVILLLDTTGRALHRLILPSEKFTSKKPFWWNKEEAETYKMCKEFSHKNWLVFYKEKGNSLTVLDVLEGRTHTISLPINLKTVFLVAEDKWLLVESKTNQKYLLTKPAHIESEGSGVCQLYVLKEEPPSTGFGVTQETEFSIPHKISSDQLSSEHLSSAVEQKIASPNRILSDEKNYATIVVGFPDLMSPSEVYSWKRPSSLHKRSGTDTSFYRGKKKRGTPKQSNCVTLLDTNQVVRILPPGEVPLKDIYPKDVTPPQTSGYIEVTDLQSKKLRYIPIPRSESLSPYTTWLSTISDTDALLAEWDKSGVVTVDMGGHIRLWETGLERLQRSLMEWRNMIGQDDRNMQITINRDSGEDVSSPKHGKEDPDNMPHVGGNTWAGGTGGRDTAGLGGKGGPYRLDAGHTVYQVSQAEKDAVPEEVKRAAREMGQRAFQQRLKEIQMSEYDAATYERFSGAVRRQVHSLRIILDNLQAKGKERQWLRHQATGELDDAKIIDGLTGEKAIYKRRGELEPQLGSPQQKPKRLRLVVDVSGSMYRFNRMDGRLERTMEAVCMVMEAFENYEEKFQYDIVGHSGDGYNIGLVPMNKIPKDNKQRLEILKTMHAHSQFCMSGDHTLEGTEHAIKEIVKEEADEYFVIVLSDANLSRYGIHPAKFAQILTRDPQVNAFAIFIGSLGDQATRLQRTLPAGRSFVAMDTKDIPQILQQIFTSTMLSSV
Sequence of UniProt Q8N4H5 (Q8N4H5 whole entry, looked up): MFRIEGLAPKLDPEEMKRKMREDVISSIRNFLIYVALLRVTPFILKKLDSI
Sequence of UniProt P21796 (P21796 whole entry, looked up): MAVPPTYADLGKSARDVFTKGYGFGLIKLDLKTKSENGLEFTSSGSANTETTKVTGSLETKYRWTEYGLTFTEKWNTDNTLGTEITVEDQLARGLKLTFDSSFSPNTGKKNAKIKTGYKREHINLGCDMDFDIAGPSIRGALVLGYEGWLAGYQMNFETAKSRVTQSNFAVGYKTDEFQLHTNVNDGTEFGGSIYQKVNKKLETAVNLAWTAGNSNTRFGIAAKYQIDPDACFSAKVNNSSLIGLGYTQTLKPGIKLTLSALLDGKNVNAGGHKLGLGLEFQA
Sequence of UniProt P13010 (P13010 whole entry, looked up): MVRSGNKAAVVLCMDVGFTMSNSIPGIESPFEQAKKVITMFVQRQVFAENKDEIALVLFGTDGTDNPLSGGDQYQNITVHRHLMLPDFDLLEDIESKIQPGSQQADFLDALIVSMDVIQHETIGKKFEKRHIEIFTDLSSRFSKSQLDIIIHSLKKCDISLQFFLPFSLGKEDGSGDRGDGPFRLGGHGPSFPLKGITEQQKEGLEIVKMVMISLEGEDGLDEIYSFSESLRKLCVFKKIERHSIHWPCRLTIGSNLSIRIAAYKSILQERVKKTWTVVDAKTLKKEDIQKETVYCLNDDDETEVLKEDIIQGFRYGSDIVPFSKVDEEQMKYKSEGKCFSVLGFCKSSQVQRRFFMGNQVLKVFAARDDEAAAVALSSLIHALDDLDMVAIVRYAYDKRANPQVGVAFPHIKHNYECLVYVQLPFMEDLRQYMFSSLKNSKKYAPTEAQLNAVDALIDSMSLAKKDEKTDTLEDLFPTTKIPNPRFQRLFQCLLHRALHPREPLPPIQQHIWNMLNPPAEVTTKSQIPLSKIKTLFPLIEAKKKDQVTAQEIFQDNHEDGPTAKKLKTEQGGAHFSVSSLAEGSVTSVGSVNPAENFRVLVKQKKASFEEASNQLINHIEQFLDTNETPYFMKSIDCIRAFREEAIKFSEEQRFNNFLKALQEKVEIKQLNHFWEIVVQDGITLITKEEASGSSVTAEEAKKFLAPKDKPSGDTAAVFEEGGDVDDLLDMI

Compound in one assay: C[C@H](Nc1ncnc2nc[nH]c12)c1cc2cccc(Cl)c2c(=O)n1-c1ccccc1 [duvelisib]
Description: log2 fold change, soluble protein after heating vs DMSO (PISA); higher = thermal stabilisation; K562 cells, 10 uM, 30 min; active = over 0.2 and 3.5 SD of the protein, either way, in both replicates (recomputed). The procedure, abridged: (§1)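 K562 cells at 2×10^6 cells/mL were given 10 μM compound for 30 min. Aliquots then went through 3 min of heating across 48°C-58°C, were pooled, and were extracted in PBS with 0.5% NP-40 at 4°C, and the supernatant after 21,000xg for 90 min was quantified by TMTpro 16plex LC-MS/MS with channel sums equalised. Thermal stability relative to control samples, from duplicates, is given as log2 fold change.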
As for VPS18 (UniProt Q9P253), the log2 fold change was -0.035.

TRAPPC11 (UniProt Q7Z392): the log2 fold change was 0.043.

As for VDAC1 (UniProt P21796), the log2 fold change was -0.002.

TNPO1 (UniProt Q92973): the log2 fold change was 0.002.

Take UGDH (UniProt O60701): the log2 fold change was 0.061.

On to UCHL5 (UniProt Q9Y5K5), for which the log2 fold change is -0.006.

For the target TP53BP1 isoform 2 (UniProt Q12888), the log2 fold change was -0.025.

For the target VRK1 (UniProt Q99986), the log2 fold change was 0.168.

Consider WEE1 (UniProt P30291), for which the log2 fold change is 0.026.

VTI1A (UniProt Q96AJ9): the log2 fold change is 0.1.

For the target WASHC2A (UniProt Q641Q2), the log2 fold change was -0.061.

As for TMEM9 (UniProt Q9P0T7), the log2 fold change was -0.012.

With VPS33A (UniProt Q96AX1), the log2 fold change is 0.029.

For the target TMEM70 (UniProt Q9BUB7), the log2 fold change is -0.016.

Regarding XRCC5 (UniProt P13010), the log2 fold change was -0.017.

On to TRAPPC3 (UniProt O43617), for which the log2 fold change was 0.06.

Consider TNPO3 (UniProt Q9Y5L0), for which the log2 fold change was -0.008.

For the target TPM2 (UniProt P07951), the log2 fold change was -0.131.

For the target UBE4B isoform 4 (UniProt O95155), the log2 fold change is 0.012.

With USP14 (UniProt P54578), the log2 fold change was 0.067.

On to VPS50 (UniProt Q96JG6), for which the log2 fold change is -0.017.

As for TMEM87B (UniProt Q96K49), the log2 fold change is 0.101.

Take TMEM263 (UniProt Q8WUH6): the log2 fold change was -0.007.

Regarding TYW1 (UniProt Q9NV66), the log2 fold change is 0.035.

Turning to VPS33B (UniProt Q9H267), the log2 fold change was -0.004.

Consider TMEM164 (UniProt Q5U3C3), for which the log2 fold change was 0.601 (active).

Take WASH2P (UniProt Q6VEQ5): the log2 fold change is -0.02.

With TOMM5 isoform 2 (UniProt Q8N4H5), the log2 fold change was 0.075.

As for TRIP10 isoform 2 (UniProt Q15642), the log2 fold change was 0.001.

Turning to TMEM106B (UniProt Q9NUM4), the log2 fold change is 0.03.

As to TMTC3 (UniProt Q6ZXV5), the log2 fold change was -0.017.

As to USP24 (UniProt Q9UPU5), the log2 fold change is 0.219.

VWA8 (UniProt A3KMH1): the log2 fold change was 0.066.

As for UBLCP1 (UniProt Q8WVY7), the log2 fold change is 0.03.

As to VARS2, A0A0G2JL52, the log2 fold change was 0.012.

For TRMT10A (UniProt Q8TBZ6), the log2 fold change is 0.053.

Compound in the next assay: Cc1cc(Nc2cc(CN3CCOCC3)c3nc(C)c(Cc4ccc(Cl)cc4F)n3n2)n[nH]1 [gandotinib]
The assay is described as above. An outline of the steps:
as §1
With VPS18 (UniProt Q9P253), the log2 fold change is -0.041.

With TRAPPC11 (UniProt Q7Z392), the log2 fold change is -0.047.

In the case of VDAC1 (UniProt P21796), the log2 fold change is 0.017.

As to TNPO1 (UniProt Q92973), the log2 fold change was -0.128.

In the case of UGDH (UniProt O60701), the log2 fold change was -0.064.

In the case of UCHL5 (UniProt Q9Y5K5), the log2 fold change was -0.116.

TP53BP1 isoform 2 (UniProt Q12888): the log2 fold change was -0.053.

For VRK1 (UniProt Q99986), the log2 fold change is -0.067.

With WEE1 (UniProt P30291), the log2 fold change is 0.247.

Consider VTI1A (UniProt Q96AJ9), for which the log2 fold change was 0.046.

WASHC2A (UniProt Q641Q2): the log2 fold change was 0.012.

In the case of TMEM9 (UniProt Q9P0T7), the log2 fold change is -0.026.

VPS33A (UniProt Q96AX1): the log2 fold change is -0.091.

TMEM70 (UniProt Q9BUB7): the log2 fold change was -0.08.

As for XRCC5 (UniProt P13010), the log2 fold change was -0.001.

On to TRAPPC3 (UniProt O43617), for which the log2 fold change is -0.048.

For TNPO3 (UniProt Q9Y5L0), the log2 fold change is -0.143.

Turning to TPM2 (UniProt P07951), the log2 fold change is -0.046.

With UBE4B isoform 4 (UniProt O95155), the log2 fold change is -0.048.

With USP14 (UniProt P54578), the log2 fold change was -0.078.

Take VPS50 (UniProt Q96JG6): the log2 fold change was -0.066.

Regarding TMEM87B (UniProt Q96K49), the log2 fold change is -0.11.

Turning to TMEM263 (UniProt Q8WUH6), the log2 fold change was -0.385.

On to TYW1 (UniProt Q9NV66), for which the log2 fold change is -0.004.

In the case of VPS33B (UniProt Q9H267), the log2 fold change was -0.114.

As for TMEM164 (UniProt Q5U3C3), the log2 fold change is -0.204.

For the target WASH2P (UniProt Q6VEQ5), the log2 fold change was -0.03.

For the target TOMM5 isoform 2 (UniProt Q8N4H5), the log2 fold change was 0.136.

Consider TRIP10 isoform 2 (UniProt Q15642), for which the log2 fold change was 0.147.

As to TMEM106B (UniProt Q9NUM4), the log2 fold change was -0.021.

TMTC3 (UniProt Q6ZXV5): the log2 fold change was -0.039.

On to USP24 (UniProt Q9UPU5), for which the log2 fold change is -0.213.

Regarding VWA8 (UniProt A3KMH1), the log2 fold change is -0.038.

With UBLCP1 (UniProt Q8WVY7), the log2 fold change is -0.06.

VARS2, A0A0G2JL52: the log2 fold change was -0.061.

Consider TRMT10A (UniProt Q8TBZ6), for which the log2 fold change is 0.

Values taken from the supplement of paper PMC10849652.
